The values below come from PubChem BioAssay (NCATS).

Inconclusive results are not listed. Unmarked numbers belong to inactive results. Active and inactive are the calls of the source. Calls follow the shape of the full dose curve.
% is scaled to controls: 0 for no effect and ±100 for the full control effect; potency is read from the fitted curve at half-maximal effect.

Atrial natriuretic peptide receptor 1 (Homo sapiens), sequence (P16066 whole entry, looked up, the tested form may be a part): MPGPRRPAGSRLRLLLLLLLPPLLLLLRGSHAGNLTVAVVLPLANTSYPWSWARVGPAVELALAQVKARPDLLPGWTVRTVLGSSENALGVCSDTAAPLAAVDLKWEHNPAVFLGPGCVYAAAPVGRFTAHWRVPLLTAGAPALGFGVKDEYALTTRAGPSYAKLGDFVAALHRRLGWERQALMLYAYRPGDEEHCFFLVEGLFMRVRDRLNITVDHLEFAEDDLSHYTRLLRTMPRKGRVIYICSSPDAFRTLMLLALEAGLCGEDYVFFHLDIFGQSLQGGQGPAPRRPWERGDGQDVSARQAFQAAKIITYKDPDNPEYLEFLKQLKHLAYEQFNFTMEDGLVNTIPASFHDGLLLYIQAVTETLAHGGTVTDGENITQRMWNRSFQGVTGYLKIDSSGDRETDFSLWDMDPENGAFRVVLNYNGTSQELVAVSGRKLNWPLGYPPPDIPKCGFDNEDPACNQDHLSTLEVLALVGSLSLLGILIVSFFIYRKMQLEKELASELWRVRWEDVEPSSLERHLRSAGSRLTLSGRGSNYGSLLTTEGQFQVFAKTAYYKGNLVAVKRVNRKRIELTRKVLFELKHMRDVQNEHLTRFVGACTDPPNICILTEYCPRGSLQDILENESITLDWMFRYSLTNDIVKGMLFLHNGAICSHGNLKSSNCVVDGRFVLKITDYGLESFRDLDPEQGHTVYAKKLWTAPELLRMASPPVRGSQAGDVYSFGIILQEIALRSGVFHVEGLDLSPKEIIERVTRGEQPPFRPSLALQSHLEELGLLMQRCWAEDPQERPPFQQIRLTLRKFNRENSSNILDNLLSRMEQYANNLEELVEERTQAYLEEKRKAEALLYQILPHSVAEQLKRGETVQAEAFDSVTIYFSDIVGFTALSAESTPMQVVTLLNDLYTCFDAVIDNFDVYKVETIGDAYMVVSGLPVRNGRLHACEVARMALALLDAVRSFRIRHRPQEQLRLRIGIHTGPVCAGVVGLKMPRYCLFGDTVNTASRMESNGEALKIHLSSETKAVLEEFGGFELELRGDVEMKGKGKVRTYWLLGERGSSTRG

This experiment concerns the target Atrial natriuretic peptide receptor 1 (Homo sapiens) (UniProt P16066). Description: Natriuretic polypeptide receptor (hNpr1) antagonism - Pilot CMLD screen (AID 1347052). Conditions: HEK293 hNpr1 GloSensor cGMP luminescence, ANP-stimulated; series mostly up to 9.22 µM; activity change, negative = inhibition: at the top concentration. The procedure:
In order to identify small molecular compounds that inhibit the hNpr1 receptor we developed a high-throughput assay to measure inhibition of the guanylate cyclase activity of the receptor. cGMP production was measured using a circular permutated Firefly luciferase (FLuc) enzyme functionally linked to the cGMP binding domain of human phosphodiesterase 5 (GloSensor technology pGS-40F, (Fan, F. et al. 2008). The cGMP-sensor was expressed in human embryonic kidney 293 (HEK-293) cells and FLuc activity was measured after stimulation with hNrp agonist peptide. hNrp agonists activates the receptor's associated guanylyl cyclase (GC) domain producing cGMP which then binds to the GloSensor resulting in FLuc activation, the enzymatic activity of which can be measured as bioluminescence with addition of luciferin substrate.
This assay was initially piloted by testing with a small library of specialty compounds.
PROTOCOL TABLES (as described by Inglese J, Shamu CE and Guy RK. 2007)
SEQUENCE No. (e.g., 1, 2, 3, etc.); […] (e.g., Cells, Incubation, Reagent, etc.); VALUE and DESCRIPTION.
1. Cells. Seed 1500 HEK293 cGMP-sensor cells expressing hNpr1 per well in 4uL into Greiner 1536-well white/solid bottom high base, tissue culture-treated plates.
2. Incubation. Incubate plated cells at 37C in 5% CO2, 95% RH overnight.
3. Reagent. Add 1uL per well GloSensor reagent from Promega (2% final concentration) or CO2 independent media vehicle control to respective columns of Greiner 1536-well plates.
4. Incubation. Incubate plated cells at room temperature for 2 h, protect from light.
5. Compounds. Library compounds and A-71915 control added at 23 nL per well, transferred by Pin Tool.
6. Incubation. Incubate plated cells for 30 min. at room temperature, protect from light.
7. Detector. GloSensor baseline pre-read luminescence measured using CCD-based camera (Viewlux).
8. Compound. Add 1uL of hNppA peptide to 0.1 nM final concentration to stimulate hNpr1 or CO2 independent media as vehicle control.
9. Incubation. Incubate treated cells at room temperature for 20 min., protect from light.
10. Detector. GloSensor post-hNppA luminescence measured using CCD-based camera (Viewlux).
NOTES (numbers refer to Sequence numbers above)
1. HEK293 cells expressing hNpr1 and GIP/pGS-40F grown to 85-95% confluence (48-72 h) in T175 culture flasks (CO2 independent media supplemented with 10% FBS, 1% Pen/Strep antibiotics and 1 ug/mL puromycin). Trypsinize and harvest cells from T175 culture flasks and filter through 40 um cell strainer. Cells counted with Invitrogen Countess (30,000,000 - 50,000,000 cells/flask). Cells diluted to a final concentration of 375 cells/uL in CO2 independent media and a Millipore multidrop used to dispense 1500 cells per well (4uL/well) into 13 1536-well Greiner White/Solid bottom, high base tissue-culture treated (TC) plates and one Aurora 1536-well Black/Clear bottom, low base, TC plate (for visual inspection of cell health throughout the duration of the assay).
2. Cells incubated overnight at ambient temperature, 24 h. at 37C in 95% RH incubator protected from light, covered with metal lid with gas-exchange holes.
3. Prepare GloSensor Reagent (Promega): Reconstitute GloSensor luciferase substrate by adding 8.2mL Hepes buffer to 250mg substrate, mix well, protect from light and stored at -80C. Prepare a fresh 12% GloSensor solution in CO2 independent supplemented plating media (see above). Mix well and store at ambient temperature, protected from light. 1uL 12% GloSensor Luciferase Reagent added (2% final concentration) to respective columns of 13 x 1536-well Greiner plate with BioRaptr, 1uL CO2 independent plating media added to respective columns as vehicle control with BioRaptr.
4. Cells incubated for 2 h. at ambient temperature, protected from light with metal lid with gas-exchange holes.
5. A-71915 stock solution prepared (10 mM in DMSO). […]
As for `C=CC[C@@]1(c2ccc(Br)cc2OC)Oc2ccccc2-c2nccnc21`, the “activity change, negative = inhibition” value was -1.18%.

Take `CC(=O)OC[C@H]1O[C@@H](ON=C2C[C@@H](O)[C@@H](O)[C@@H]3[C@H]4C(=O)N(C5CCCCC5)C(=O)[C@@H]4CC[C@@H]23)[C@H](OC(C)=O)[C@@H](OC(C)=O)[C@H]1OC(C)=O`: the “activity change, negative = inhibition” value is 3.87%.

For the compound `C[C@@H]1CC[C@H]2C(=O)N(Cc3cccc([N+](=O)[O-])c3)C[C@@H](O)CN2[C@@H]1c1ccc(Br)cc1`, the “activity change, negative = inhibition” value is -0.764%.

Regarding `CC1=CC[C@@H](COc2ccccc2)O[C@@]2(C1)C(=O)N(Cc1ccc(F)cc1)c1cccc(Br)c12`, the “activity change, negative = inhibition” value was -9.98%.

Take `O=C1[C@H]2[C@@H]3[C@@H](O)[C@H](O)CC(=NOCc4ccccc4)[C@@H]3CC[C@H]2C(=O)N1C1CCCCC1`: the “activity change, negative = inhibition” value was 10%.

Regarding `CC1(OC(=O)C2CCCC2)C(=O)C=C2C=C(c3ccsc3)N(C3CCCC3)C=C2C1=O` (stereo not given), the “activity change, negative = inhibition” value is 5.53%.

With `COc1ccc(-c2cnnc(CCCn3ccnc3-c3ccccc3)n2)cc1`, the “activity change, negative = inhibition” value was -2.13%.

`CCCCc1cc2c(cn1)=C(OC(=O)CCC(=O)OC)C(C)(OC(=O)CC)C(=O)C=2` (stereo not given): the “activity change, negative = inhibition” value was 0.742%.

`CC(C)=CCCC(C)=CCN1C(=O)[C@@]2(CC(C)=CC[C@@H](C)O2)c2c(Br)cccc21`: the “activity change, negative = inhibition” value is 4.65%.

Turning to `CCOC(=O)c1c(C(=O)OCC)c2c3ccccc3cc(C)n2c1C(=O)OC`, the “activity change, negative = inhibition” value was -0.206%.

As to `COC(=O)N[C@H](CC(C)=O)c1cccc(C(F)(F)F)c1`, the “activity change, negative = inhibition” value was -16%.

`O=C1[C@@H]2[C@H]3[C@H](O)[C@H](O)CC(=NOC[C@@H](O)COCc4ccco4)[C@@H]3CC[C@H]2C(=O)N1C[C@@H]1CCCO1`: the “activity change, negative = inhibition” value was -1.16%.

Consider `COc1ccc(O[C@H]2C=C[C@@H](c3ccccc3)O[C@H]2COC(=O)CCC(C)=NO[C@H](C)CN2CCCc3nc(C)c(C)cc32)cc1`, for which the “activity change, negative = inhibition” value was 0.0192%.

For `CC(=O)OC[C@H]1O[C@H](C#Cc2ccc(F)cc2F)C=C[C@H]1OC(C)=O`, the “activity change, negative = inhibition” value was 1.28%.

With `COc1cccc([C@H]2Oc3ccc(OC)cc3C(=NO[C@@H](C)c3cc(-c4c(C)cc(C)cc4C)no3)[C@H]2O)c1`, the “activity change, negative = inhibition” value was -0.147%.

For `CC1=C[C@@H](COCc2ccccc2)O[C@@]2(C1)C(=O)N(Cc1ccccc1C(F)(F)F)c1ccccc12`, the “activity change, negative = inhibition” value was -0.984%.

`C=COC[C@@H]1CN2[C@H](c3ccc(Br)cc3)[C@H](C)CC[C@H]2C(=O)O1`: the “activity change, negative = inhibition” value is -1.1%.

Regarding `COCCN1C(=O)CC[C@@]23C1=NC(C(=O)OC)=C(C(=O)OC)[C@@H]2N(C)c1ccccc13`, the “activity change, negative = inhibition” value was -1.47%.

In the case of `OC[C@H]1O[C@H](c2ccccc2)C=C[C@H]1OCc1cccc(Br)c1`, the “activity change, negative = inhibition” value is 2.15%.

For `COCCN1C(=O)C2=C(C1=O)C1N(C)c3ccccc3[C@@]13C[C@@H](CO)N(C(=O)CCC(=O)OC)C3=N2` (stereo not given in full), the “activity change, negative = inhibition” value is 4.62%.

`C=C(COC)C1=CCC(C(=O)OC)(C(=O)OC)[C@@H](C[N+](=O)[O-])c2ccccc21`: the “activity change, negative = inhibition” value was 0.247%.

Consider `COC1=C[C@H](C(=O)NC2CCN(Cc3ccccc3)CC2)[C@@]2(C)Cc3ccccc3[C@@H]2CC1=O`, for which the “activity change, negative = inhibition” value was -1.58%.

Consider `Cc1ccc(S(=O)(=O)OC[C@@H]2CN3[C@H](c4ccc(Br)cc4)[C@H](C)CC[C@H]3C(=O)O2)cc1`, for which the “activity change, negative = inhibition” value was 0.294%.

In the case of `Cc1noc(C)c1S(=O)(=O)N1CCc2nc(-c3ccccc3)c3c(c2C1)CO[C@@H](C)C3`, the “activity change, negative = inhibition” value is -0.244%.

On to `CCCCCCCC1=Cc2ccccc2C(CC(C)=O)N1C(=O)OC` (stereo not given), for which the Potency entry is “inactive”.

Turning to `COC[C@H]1O[C@@H]2O[C@@H]1[C@@H](C=Cc1ccccc1)C[C@H]2C`, the “activity change, negative = inhibition” value was 1.02%.

Consider `COC(=O)NC(c1ccc2c(c1)OCO2)C(C(=O)OC)C(=O)OC` (stereo not given), for which the “activity change, negative = inhibition” value is -7.28%.

For `COc1cccc(CO[C@H]2C=C[C@@H](c3ccccc3)O[C@H]2CO)c1`, the “activity change, negative = inhibition” value was -0.113%.

Take `C[C@@H]1[C@@H](c2ccccc2)c2cc3ccccc3nc2-c2nc3ccccc3cc2[C@H]1C(=O)N1CCCC1`: the “activity change, negative = inhibition” value was 10.3%.

Consider `COCCN1C(=O)NC(c2cccc(F)c2)C(C(=O)OC)=C1C` (stereo not given), for which the “activity change, negative = inhibition” value was -6.02%.

`CC(CCC#N)[N+](=O)[O-]` (stereo not given): the Potency was 5.31 µM (active).

As for `COC(=O)C1=C(C)N(Cc2ccccc2)C(=NCCc2ccc(O)cc2)NC1c1ccc(Br)cc1` (stereo not given), the “activity change, negative = inhibition” value was -4.29%.

Take `COc1ccc(COC(=O)NN=C2C[C@@H](O)[C@@H](O)[C@@H]3[C@H]4C(=O)N(c5ccc(F)cc5F)C(=O)[C@@H]4CC[C@H]23)cc1`: the “activity change, negative = inhibition” value is 1.84%.

With `C=CC[C@@]1(c2ccccc2)Oc2ccccc2-c2nc3ccccc3nc21`, the “activity change, negative = inhibition” value is 1.34%.

For `CCN1C(N(C)CCc2ccc(Br)cc2)=NC(c2ccccc2)C(C(=O)OC)=C1C` (stereo not given), the “activity change, negative = inhibition” value was -8.25%.

Turning to `Cc1cc2c(c(=O)n1Cc1ccccc1)[C@H]1O[C@](c3ccsc3)(Cc3ccccc31)O2`, the “activity change, negative = inhibition” value was 0.432%.

Turning to `COC(=O)N[C@H](C(C(=O)OC)=C(C)NCc1ccccc1)c1cccs1`, the “activity change, negative = inhibition” value was -0.544%.

As for `C=CCC(C)(NCc1ccccc1)C(=O)OCC` (stereo not given), the “activity change, negative = inhibition” value is -2.51%.

Take `COC(=O)c1ccc(CN2C(=O)[C@]3(OCCC=C[C@@H]3C)c3cc(OC)ccc32)cc1`: the “activity change, negative = inhibition” value is 0.557%.

With `COC(=O)C1=C(C)N(Cc2ccccc2)C(=NCCc2cccnc2)NC1c1ccccc1` (stereo not given), the “activity change, negative = inhibition” value is -4.82%.
